Reference: PubChem BioAssay AID1851 (National Center for Advancing Translational Sciences (NCATS), 2009)
Out of some 16,000 compounds screened, about 2,600 (16%) were called active. Inconclusive results (about 20%) are left out. The list is a sample of the results. Values without a mark were called inactive. Calls follow the shape of the dose curve; as a rule, active = well fitted curve in the direction sought with a large enough effect; inconclusive = small, poorly fitted or top-dose-only effect, or effect the other way; inactive = no such curve, though single readings can be large or run the other way.

Target: Cytochrome P450 2D6 (Homo sapiens) (UniProt P10635)
Sequence (P10635 whole entry, looked up): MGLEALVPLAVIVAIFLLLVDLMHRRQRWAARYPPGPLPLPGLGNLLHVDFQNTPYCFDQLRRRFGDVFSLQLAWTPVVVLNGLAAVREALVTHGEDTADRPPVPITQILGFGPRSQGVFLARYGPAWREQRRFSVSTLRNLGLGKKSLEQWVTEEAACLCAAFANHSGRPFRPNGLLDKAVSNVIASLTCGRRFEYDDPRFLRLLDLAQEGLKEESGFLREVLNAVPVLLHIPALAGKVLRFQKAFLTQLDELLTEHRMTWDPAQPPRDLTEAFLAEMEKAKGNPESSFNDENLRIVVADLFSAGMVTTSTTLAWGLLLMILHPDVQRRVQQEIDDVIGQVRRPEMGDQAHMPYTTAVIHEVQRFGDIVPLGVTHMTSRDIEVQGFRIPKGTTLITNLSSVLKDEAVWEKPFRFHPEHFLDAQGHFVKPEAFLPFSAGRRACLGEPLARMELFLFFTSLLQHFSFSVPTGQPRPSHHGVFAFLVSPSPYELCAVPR
Test: Cytochrome panel assay with activity outcomes
Conditions: recombinant CYP, pro-luciferin dealkylation, luminescence, p450-cyp2d6; series mostly up to 57.1 µM; activity, negative = inhibition: at the top concentration
% is scaled to controls: 0 for no effect and ±100 for the full control effect.

Compound | activity, negative = inhibition | AC50
c1ccc(CSc2nnc(-c3sccc3-n3cccc3)o2)cc1 | – | 14.1 µM (active)
CCCCNC(=O)NS(=O)(=O)c1ccc(C)cc1 | -0.907% [at 25.6 µM] | –
O=C(Nc1ncc(Cc2cccc(Cl)c2)s1)C1=NCCN1 | -16.7% (inactive) | –
COC(=O)[C@@H]1CC[C@H](C)[C@@H](c2ccc(C)cc2)N1C(=O)c1ccc(/C=N\OCC[C@@H]2C=C[C@H](OC(C)=O)[C@H](COC(C)=O)O2)cc1 | 6.79% [at 11.4 µM] | –
c1ccc(-c2ccc3c(c2)c2c4n3CCN=C4CCC2)cc1 | -14.4% (inactive) | –
COc1ccc(-c2csc(-n3ncc(-c4cccs4)c3N)n2)cc1 | 11.5% (inactive) | –
Cc1cccc(CNc2nc(-c3ccc4c(c3)OCO4)nc3ccccc23)c1 | – | 20 µM (active)
O=S(=O)(c1ccccc1)N1N=C(c2cccs2)CC1c1ccc(Br)cc1 (stereo unspecified) | – | 1.12 µM (active)
CC(=O)Nc1c2c3c(cccc3n(C)c1=O)C(=O)c1ccccc1-2 | 8.07% (inactive) | –
Cc1cc(C)c(C#N)c(SCC(=O)c2ccc(Cl)cc2Cl)n1 | -16.8% (inactive) | –
N#CCCn1c(=O)c(-c2ccc(F)cc2)nc2cnc(Oc3cccc(Cl)c3)nc21 | 1.43% (inactive) | –
CS(=O)(=O)Nc1ccc([N+](=O)[O-])cc1OC1CCCCC1 | – | 0.0501 µM (active)
CC1CCC(NC(=O)CC(C)(C)Cc2nc3ccccc3c(=O)[nH]2)CC1 (stereo unspecified) | -11.4% (inactive) | –
COCc1c(C(=O)OCC(=O)N2c3ccccc3NC(=O)C2(C)C)oc2ccccc12 | 9.74% (inactive) | –
COc1ccccc1CN1CC2(CCN(C(=O)c3cnccn3)CC2)C1 | 10.3% (inactive) | –
COc1cc(C)ccc1OCCCOc1ccccc1Cl | 7.23% (inactive) | –
COC(=O)C1=C(C)NC(=O)NC1c1ccsc1 (stereo unspecified) | 9.49% (inactive) | –
CCOC(=O)N1CCN(C(=O)CN(C)S(=O)(=O)c2ccc3c(c2)C(C)(C)C(=O)N3C)CC1 | 20.2% (inactive) | –
CC(C)(C)c1cc2cccnc2n1Cc1cccc(F)c1 | – | 1.26 µM (active)
O=C(NCCc1ccccn1)c1cc(C(=O)C2CCCCC2)c[nH]1 | -7.69% (inactive) | –
O=C(NCc1ccco1)c1ccc2c(=O)n(-c3ccccc3)c(=S)[nH]c2c1 | 5.2% (inactive) | –
CSc1nc(C)c2c(n1)N(c1ccc(C(C)C)cc1)CC2 | -7.45% (inactive) | –
O=C(O)Cc1nn(Cc2ccc(Br)cc2F)c(=O)c2ccccc12 | 1.91% (inactive) | –
CNc1ncnc2ccc(-c3cccc(OC)c3)cc12 | – | 15.8 µM (active)
Cc1noc(C)c1-c1ccc2ncnc(N3CCOCC3)c2c1 | 8.01% (inactive) | –
O=S(=O)(c1ccccc1)N1CN2CN(C1)CN(S(=O)(=O)c1ccccc1)C2 | 2.33% [at 11.4 µM] | –

Compound | activity, negative = inhibition | AC50
CCOc1ccc(Cc2nccc3cc(OCC)c(OCC)cc23)cc1OCC | 2.76% [at 25.6 µM] | –
Clc1ccc2c(NCCNc3ccnc4cc(Cl)ccc34)ccnc2c1 | -10.3% [at 11.4 µM] | –
O=[N+]([O-])c1nccn1C[C@H](O)CN1CCCCC1 | 9.02% [at 11.4 µM] (inactive) | –
CC(NC(=O)CCSc1nc(-c2ccc3c(c2)OCO3)cc(C(F)(F)F)n1)c1ccccc1 (stereo unspecified) | – | 1 µM (active)
Cc1cnc(CNc2ccnc(-c3cccc(NS(C)(=O)=O)c3)n2)cn1 | – | inactive
CCOc1c2ccc(C(=O)NCCCCc3ccccc3)cc2nn1C | – | 0.282 µM (active)
Cc1ccc(C(C(=O)NCc2ccco2)N(C(=O)CNC(=O)c2cccs2)c2ccc(C)cc2)cc1 (stereo unspecified) | 6.82% (inactive) | –
CN1CCN(CC(O)c2ccccc2)CC1 (stereo unspecified) | 0.505% (inactive) | –
COC(=O)c1nnn(Cc2ccccc2)c1N | -25.1% (inactive) | –
O=P(O)(O)CCP(=O)(c1ccccc1)c1ccccc1 | 14.9% (inactive) | –
COCCn1c(=O)c(-c2cccc(C#N)c2)nc2cnc(OCc3ccccc3)nc21 | -16.4% (inactive) | –
C#CCCCO/N=C1/C[C@@H](O)[C@@H](O)[C@@H]2[C@@H]3C(=O)N(CC)C(=O)[C@H]3CC[C@@H]12 | -16.9% [at 11.4 µM] | –
CCOC(=O)CCN1C(=O)[C@H]2[C@H]3[C@H](O)[C@H](O)C/C(=N/OC/C=C(\C)CCC=C(C)C)[C@H]3CC[C@@H]2C1=O | 1.08% [at 11.4 µM] | –
CCCC(=O)Nc1cc(-c2cn3cccnc3n2)ccc1OC | -19.8% (inactive) | –
COc1ccc(S(=O)(=O)N2CC3CCCN3c3ccc(C(F)(F)F)cc32)cc1 (stereo unspecified) | -19.1% (inactive) | –
COC(=O)c1[nH]c(C)c(/C(O)=C2\C(=O)C(=O)N(CCN(C)C)C2c2cccs2)c1C (stereo unspecified) | 5.67% (inactive) | –
CN1CCC(=C2c3ccccc3C=Cc3ccccc32)CC1 | – | 2.51 µM (active)
CCNc1ncc2nc(-c3cccs3)c(=O)n(Cc3cccc(OC)c3)c2n1 | -8.54% (inactive) | –
COc1ccc2[nH]cc(CCNc3cc(-c4ccccc4C)ncn3)c2c1 | – | 7.94 µM (active)
Cc1ccc(OCC(=O)NNC(=O)c2cccnc2)cc1 | 27.2% (inactive) | –
O=C(c1cnccn1)N1CCC2(CC1)CN(C(c1ccccc1)c1ccccc1)C2 | – | 6.31 µM (active)
O=C(CSCc1ccccc1)Nc1cccc(C(=O)Nc2ccccc2C(=O)O)c1 | -0.0467% (inactive) | –
N=C(N)SCc1cccc2c(=O)cc(-c3ccccc3)oc12 | – | 2.51 µM (active)
CCCSc1nnc(CSc2nc3nc(C)cc(C)n3n2)o1 | -9.07% (inactive) | –
CS(=O)(=O)Nc1ccc(S(=O)(=O)N2CCOCC2)cc1 | 4.02% (inactive) | –
